Experimental data published in PubChem BioAssay.
The source made the active and inactive calls.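 Rule for the calls, unless noted: active = calcium signal rise more than 3 SD above the low-dose agonist control mean, in both duplicate plates and the primary screen; inactive = the rest.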

Assay: nonspecific calcium rise without TRPC4 – cell-based, HEK293 mu-opioid receptor line, counter-screen for TRPC4 activator project, confirmation (AID 449723;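 active = hit in primary screen, with calcium signal over 5 SD above buffer well mean in both duplicates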;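 note: counter screen cells carry the mu-opioid receptor alone and lack TRPC4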)
Conditions: HEK293 mu-opioid cells, Fluo-4 calcium fluorescence, at 10 µM; hits give high values

SMILES | outcome | activation
CCOc1ccccc1OCC(=O)Nc1cc(S(=O)(=O)N2CCCCC2)ccc1N1CCN(CC)CC1 | inactive | –
Cc1onc(-c2c(F)cccc2Cl)c1C(=O)N1CCN(c2ncc(Br)cn2)CC1 | inactive | –
CCOC(=O)C1=NN(C(=O)c2ccc(C)cc2)C(O)(c2ccc(Cl)cc2)C1 (stereo not given) | – | 37.9% (active)
COc1ccc(/C=C/CN2CCCC(C(=O)c3ccc(OC)c(F)c3)C2)cc1 (stereo not given) | inactive | –
NCCSc1c(-c2ccc(Cl)cc2)[nH]c2ccccc12 | – | 19.5% (active)
COc1ccc(C(CNC(=O)c2cccc(NS(=O)(=O)c3ccc(C)c(F)c3)c2)N(C)C)cc1 (stereo not given) | inactive | –
CCCOc1ccc(C(=O)NNC(=S)NC(=O)c2cccs2)cc1 | – | 22.6% (active)
CCOC(=O)C1CCCN(C(c2ccccn2)c2c(C)[nH]c3ccccc23)C1 (stereo not given) | inactive | –
Cc1ccc(NS(=O)(=O)c2ccc(C(=O)N3CC(C)CC(C)C3)cc2)cc1 (stereo not given) | – | 25.6% (active)
COC(=O)C1=NN(C(=O)c2cccc(Br)c2)C(O)(c2ccc(Cl)cc2)C1 (stereo not given) | inactive | –
Cc1cc(C)c(CN2CCN(Cc3ccc(C)o3)C(CCO)C2)c(-n2cccn2)c1 (stereo not given) | inactive | –
CCOc1ccc2ncc(C(=O)c3ccc(OC)cc3)c(N3CCN(CC)CC3)c2c1 | inactive | –
CC(C)(C)c1cc(CCC(=O)NNC(=S)NC(=O)c2ccccc2)cc(C(C)(C)C)c1O | – | 41.2% (active)
COc1ccccc1C(=O)NNC(=S)NC(=O)c1sc2ccccc2c1Cl | inactive | –
O=C1CC(O)(C(F)(F)F)Oc2c1ccc1ccccc21 (stereo not given) | – | 102% (active)
CCCc1ccc(OCC(=O)NNC(=S)NC(=O)c2ccco2)cc1 | inactive | –
Cc1ccccc1OCC(=O)NNC(=S)NC(=O)c1ccco1 | inactive | –
CCCOc1ccc(C(=O)NC(=S)NNC(=O)c2c(-c3ccccc3)noc2C)cc1 | – | 39.4% (active)
Cc1cc(OCCCn2ccnc2)cc(C)c1Cl | inactive | –
CCN1CCN(c2c(S(=O)(=O)c3ccc(C)c(C)c3)cnc3ccc(F)cc23)CC1 | inactive | –
Cc1cccc(C(=O)NC(=S)NNC(=O)c2cccs2)c1 | – | 67.1% (active)
Cc1ccc(C)c(-n2cc(CNCCc3cnccn3)c(-c3ccccc3)n2)c1 | inactive | –
Cc1ccc2c(C)c(C(=O)N(Cc3cccs3)C3CCS(=O)(=O)C3)oc2c1 (stereo not given) | inactive | –
CC(C)(C)c1ccc(C(=O)NC(=S)NNC(=O)c2cccs2)cc1 | – | 84.8% (active)
CCCCN(CC)CCCNC(=O)Cn1nc(Cc2ccncc2)c2ccccc2c1=O | inactive | –

Assay: nonspecific potentiation of DAMGO calcium response – cell-based, HEK293 mu-opioid receptor line, counter-screen for TRPC4 allosteric potentiator project, confirmation (AID 449724);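 note: HEK293 cells carrying mu-opioid receptor only with no TRPC4 channel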
Conditions: HEK293 mu-opioid receptor cells, Fluo-4 calcium flux, at 10 µM, compound added before EC20 DAMGO stimulus; hits give high values

SMILES | outcome
CC1CCCCN1S(=O)(=O)c1ccc(C(=O)N(CCCN(C)C)c2nc3ccc(Br)cc3s2)cc1 (stereo not given) | inactive
CC(C)(C)C(=O)NC(=S)NNC(=O)c1ccc(-c2ccccc2)cc1 | inactive
CCCOc1ccc(C(=O)NNC(=S)NC(=O)c2ccccc2)cc1 | inactive
OCCN1CCN(Cc2cc(Br)cc(Br)c2O)CC1 | inactive
c1ccc(Nc2nc(Nc3ccccc3)nc(N3CCNCC3)n2)cc1 | inactive
O=c1c2cc(Br)ccc2nc(-c2cccc(C(F)(F)F)c2)n1O | inactive
COc1cc(OC)cc(C(=O)NC(=S)NNC(=O)[C@H]2C[C@@H]2c2ccccc2)c1 | inactive
c1ccc2c(c1)CCN(c1ncnc3c1[nH]c1ccccc13)C2 | inactive
O=C(CCc1ccccc1)NNC(=S)NC(=O)c1ccc(Cl)cc1 | inactive
Cc1cccc(C(=O)NNC(=S)NC(=O)c2cccs2)c1 | inactive
CN(C)CCCN(C(=O)c1ccc(S(=O)(=O)N2CCCCCC2)cc1)c1nc2ccc(F)cc2s1 | inactive
CC[C@@H](C(=O)[C@@H](C)[C@@H](O)[C@H](C)CCc1ccc(C)c(O)c1C(=O)O)[C@H]1O[C@](CC)([C@H]2CC[C@](O)(CC)[C@H](C)O2)C[C@@H]1C | inactive
Cc1occc1C(=O)NNC(=S)NC(=O)COc1ccc(Cl)cc1Cl | inactive
COc1cc(OC)cc(C(=O)N[C@H](C(=O)OCC(=O)NC(C)c2ccccc2)C(C)C)c1 (stereo not given in full) | inactive
O=C(NC(=S)NNC(=O)[C@H]1C[C@@H]1c1ccccc1)c1cccc(F)c1 | inactive
CCOc1ccccc1OCC(=O)Nc1cc(S(=O)(=O)N2CCCCC2)ccc1N1CCN(CC)CC1 | inactive
Cc1onc(-c2c(F)cccc2Cl)c1C(=O)N1CCN(c2ncc(Br)cn2)CC1 | inactive
CCOC(=O)C1=NN(C(=O)c2ccc(C)cc2)C(O)(c2ccc(Cl)cc2)C1 (stereo not given) | inactive
COc1ccc(/C=C/CN2CCCC(C(=O)c3ccc(OC)c(F)c3)C2)cc1 (stereo not given) | inactive
NCCSc1c(-c2ccc(Cl)cc2)[nH]c2ccccc12 | inactive

SMILES | outcome
COc1ccc(C(CNC(=O)c2cccc(NS(=O)(=O)c3ccc(C)c(F)c3)c2)N(C)C)cc1 (stereo not given) | inactive
CCCOc1ccc(C(=O)NNC(=S)NC(=O)c2cccs2)cc1 | inactive
CCOC(=O)C1CCCN(C(c2ccccn2)c2c(C)[nH]c3ccccc23)C1 (stereo not given) | inactive
Cc1ccc(NS(=O)(=O)c2ccc(C(=O)N3CC(C)CC(C)C3)cc2)cc1 (stereo not given) | inactive
COC(=O)C1=NN(C(=O)c2cccc(Br)c2)C(O)(c2ccc(Cl)cc2)C1 (stereo not given) | inactive
Cc1cc(C)c(CN2CCN(Cc3ccc(C)o3)C(CCO)C2)c(-n2cccn2)c1 (stereo not given) | inactive
CCOc1ccc2ncc(C(=O)c3ccc(OC)cc3)c(N3CCN(CC)CC3)c2c1 | inactive
CC(C)(C)c1cc(CCC(=O)NNC(=S)NC(=O)c2ccccc2)cc(C(C)(C)C)c1O | inactive
COc1ccccc1C(=O)NNC(=S)NC(=O)c1sc2ccccc2c1Cl | inactive
O=C1CC(O)(C(F)(F)F)Oc2c1ccc1ccccc21 (stereo not given) | inactive
CCCc1ccc(OCC(=O)NNC(=S)NC(=O)c2ccco2)cc1 | inactive
Cc1ccccc1OCC(=O)NNC(=S)NC(=O)c1ccco1 | inactive
CCCOc1ccc(C(=O)NC(=S)NNC(=O)c2c(-c3ccccc3)noc2C)cc1 | inactive
Cc1cc(OCCCn2ccnc2)cc(C)c1Cl | inactive
CCN1CCN(c2c(S(=O)(=O)c3ccc(C)c(C)c3)cnc3ccc(F)cc23)CC1 | inactive
Cc1cccc(C(=O)NC(=S)NNC(=O)c2cccs2)c1 | inactive
Cc1ccc(C)c(-n2cc(CNCCc3cnccn3)c(-c3ccccc3)n2)c1 | inactive
Cc1ccc2c(C)c(C(=O)N(Cc3cccs3)C3CCS(=O)(=O)C3)oc2c1 (stereo not given) | inactive
CC(C)(C)c1ccc(C(=O)NC(=S)NNC(=O)c2cccs2)cc1 | inactive
CCCCN(CC)CCCNC(=O)Cn1nc(Cc2ccncc2)c2ccccc2c1=O | inactive
